# Assay outcomes: PubChem BioAssay, Center for Chemical Genomics, University of Michigan
# TAR Tat displ: HIV-1 TAR-Tat binding disruption | HIV-1 TAR RNA, Tat peptide displacement FRET; active compounds read high | z-score (test concentration not listed) | hit rate 0.6% among 100,000; active means z-score of 3 or more in at least 2 runs
# CDC25B-CDK2 inh: human CDC25B-CDK2/CyclinA binding inhibition; HTRF CDC25B-CDK2/CyclinA binding, anti-His/anti-Flag; active compounds read high; hit rate 0.72% among 94,000; z-score (concentration not given with the values); in the data active means z-score above about 3.2
# An asterisk follows results filed as active; / = not tested or not shown. The list is not random: actives were taken first. Their share in the collection is about 0.86%.
SMILES,TAR Tat displ,CDC25B-CDK2 inh
COc1ccc(CC2NCCc3cc(OC)c(OC)cc32)cc1OC (configuration not stated),37*,-0.3
Cn1nc(-c2ccccc2)nc2c(=O)n(C)c(=O)nc1-2,-4.7,5.8*
CN1C(=O)C(Cc2nc3ccccc3c(=O)n2-c2ccc(Br)cc2)c2ccccc21 (configuration not stated),1.3,-0.76
c1coc(CNCCc2c[nH]c3ccccc23)c1,-0.14,14*
O=C(O)c1c[nH]c2ccc(S(=O)(=O)N3CC4CC(C3)c3cccc(=O)n3C4)cc2c1=O (configuration not stated),0.6,/
COc1ccc(CCNC2(C#N)CCCCC2)cc1OC,/,-0.88
c1ccc(-n2cccc2-c2nc(N3CC3)nc(N3CC3)n2)cc1,/,16*
CC[C@@H](C)C(=O)O[C@H]1[C@H](O)[C@H]2[C@@H](CN3C[C@@H](C)CC[C@H]3[C@@]2(C)O)[C@@H]2C[C@]34OC5(O)[C@@H](OC(=O)C(C)(O)C(C)O)CC[C@@]3(C)[C@@H]5[C@@H](OC(C)=O)[C@@H](OC(C)=O)[C@H]4[C@@]21O (some centres not stated),10*,/
CCn1nc(-c2ccccc2)nc2c(=O)n(C)c(=O)nc1-2,-7.7,-0.92
O=C1C2CCN(CC2)C1Cc1ccco1 (configuration not stated),/,12*
Cc1o[nH]c(=O)c1CC(N)C(=O)O (configuration not stated),/,-1.1
Cc1ccc(-n2c(/C=C/c3ccc([N+](=O)[O-])o3)nc3ccccc3c2=O)cc1,-1.2,-1.5
CCOC(=O)C1C2c3ccccc3O[C@]1(C)N=C1SCC(=O)N12 (some centres not stated),/,0.75
NCCc1cc(O)c(O)cc1O,29*,/
O=C(NCCc1cnc[nH]1)C1=Cc2ccccc2OC1,-0.01,/
COc1cc(-c2cc(NC(=O)CCc3nc(C4=CCN(C)CC4)no3)on2)cc(OC)c1OC,/,-1.4
Cc1ccc(-n2nc(C)c3c2NC(=O)CSC3c2ccc(Cl)cc2)cc1 (configuration not stated),0.91,0.35
O=[N+]([O-])c1cc(O)c(O)c([N+](=O)[O-])c1,9.5*,-3.6
c1ccc2cc(CNCCc3c[nH]c4ccccc34)ccc2c1,/,-1.4
O=C1C2CCN(CC2)C1Cc1ccc(OCCOc2ccccc2)cc1 (configuration not stated),0.32,-0.64
Cc1nn(-c2nc3ccccc3s2)c2c1C(c1cc(F)ccc1F)SCC(=O)N2 (configuration not stated),0.73,-1.1
CC1N=C(c2ccccc2)c2ccccc2N(Cc2cc(=O)n3ccccc3n2)C1=O (configuration not stated),2.6,/
COc1ccc(Cc2nccc3cc(OC)c(OC)cc23)cc1OC,1.6,13*
CN(C)[C@@H]1C(=O)C(C(N)=O)=C(O)[C@@]2(O)C(=O)C3=C(O)c4c(O)ccc(Cl)c4[C@@](C)(O)[C@H]3C[C@@H]12,12*,/
Cc1ccccc1-n1nc(C)c2c1NC(=O)CSC2c1ccc(Br)cc1 (configuration not stated),2.1,-1.2
SMILES,TAR Tat displ,CDC25B-CDK2 inh
NCCc1c[nH]c2ccccc12,0.19,-0.02
O=c1[nH]c2ccc(Br)cc2c(=O)n1-c1ccccc1,/,-1.2
Cc1nn(-c2ccc(F)cc2)c2c1C(c1cc(F)ccc1F)SCC(=O)N2 (configuration not stated),1.1,0.11
Cc1nn(-c2ccc(F)cc2)c2c1C(c1ccc(F)cc1)SCC(=O)N2 (configuration not stated),0.59,-2.2
CCCCOc1ccc(C2C3C(=NN2C(C)=O)C2CCN3CC2)cc1 (configuration not stated),-0.39,-0.16
O=S1(=O)N(Cc2cccc(Cl)c2)CCCN1Cc1cccc(Cl)c1,1.1,/
NC(Cc1cc(O)c(O)cc1O)C(=O)O (configuration not stated),/,20*
CCc1ccc(CN2CCN(Cc3cc(Br)ccc3O)CC2)cc1,1.3,-0.94
